Pf growth 48h – P. falciparum growth inhibition at 48 hours (one generation); P. falciparum luciferase growth in erythrocytes, 48 h; Potency, µM (doses to about 28.7 µM), for the others: top-dose activity change, negative = inhibition, most hits filed as inhibitors; 310,000 tested, 5.9% active; AID 504832; further: potency means the concentration at half of the fitted maximal effect; on the % scale 0 is the no-effect control and ±100 the full control effect
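First compound was added to culture medium, then infected red cells at 0.1% parasitemia and 2% hematocrit (final). After incubation at 37 C under 5% CO2, luciferase detection reagent was dispensed and light output recorded.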
Pf growth 96h – P. falciparum growth inhibition at 96 hour, primary screen for plastid delayed-death inhibitors; P. falciparum luciferase reporter growth, 96 h; Potency, µM (doses to about 28.7 µM), inactives show at the top dose activity change, negative = inhibition, actives largely listed as inhibitors; 320,000 tested, 6.9% active; AID 504834; further: potency means the concentration at half of the fitted maximal effect; on the % scale 0 is the no-effect control and ±100 the full control effect
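P. falciparum expressing integrated firefly luciferase grown in erythrocytes (2% hematocrit, 0.05% parasitemia final) with compounds for 96 hours at 37 C, 5% CO2. Growth inhibition read as loss of luminescence after adding luciferase detection reagent.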
Shiga toxin inh – Shiga toxin inhibition. 290,000 tested, 9.2% active. inhibition, % at 38.7 µM. Vero cells, Shiga toxin protein synthesis inhibition reporter; in the data active means inhibition mostly above about 28%, no sharp cut-off; inactive means mostly below about 43%; further: 0% is about no effect
HCMV inh – inhibitors of human cytomegalovirus | activity change, negative = inhibition, % at 57.5 µM | 410,000 tested, 4.5% active | HFF cells, HCMV-luciferase reporter, 72 h; active compounds read low; in the data active means activity change below about -60%; inconclusive means no clear call, values can overlap the other calls; inactive means above about -39%; further: on the % scale 0 is the no-effect control and ±100 the full control effect
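Compounds were evaluated in HFFs infected with an HCMV luciferase reporter virus (MOI 1 PFU/cell). Luciferase in lysates collected 72 h post infection served as the replication measure.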
HCV inhibitor – HCV inhibition | Huh7.5.1 HCVcc-Cre infection, luciferase reporter, 44 h | Potency, µM (highest dose often 41.8 µM), for the others: at the highest dose activity change, negative = inhibition, usual class: inhibitors | 340,000 tested, 3.4% active; further: potency means the concentration at half of the fitted maximal effect; on the % scale 0 is the no-effect control and ±100 the full control effect
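Whole-lifecycle infectious HCVcc-Cre system; cells 1,000/well, compound then virus (~0.5 moi) added 4 h after plating, 44 h culture. Luciferase read 15 sec following 15 min substrate incubation, room temp.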
CHX counter – counter-screen for Shiga toxin inhibitors: cycloheximide protein synthesis inhibition. max response, %. cell reporter, cycloheximide protein synthesis inhibition counterscreen. 300,000 tested, 12% active. AID 2314; in the data active means max response mostly above about 13%, no sharp cut-off; inactive means mostly below about 14%; further: read at 38.3 µM for the half of the compounds with a filed dose; 0% is about no effect
Starred values were filed as active, the others as inactive; i = inactive; ? = inconclusive; · = not tested or not shown; + = active, no number; [ ] = dose if it differs, or a comment. Shown are actives, neighbours in structure and some others; about 21% of the full set was active somewhere. Unless noted, the call rests on the fitted dose curve; in most records, active means well fitted inhibition curve with a large enough effect; inconclusive means small, poorly fitted or top-dose-only effect, or another doubt; inactive means no such curve, though single readings can be large or run the other way.

SMILES	Pf growth 48h	Pf growth 96h	Shiga toxin inh	HCMV inh	HCV inhibitor	CHX counter
CNCC(=O)Nc1c(C)n[nH]c1C	16.6%	-8.7%	-5.4	25.8	-17.6%	-2.9
COc1ccc(N2CCN(CCCNC(=O)c3ccc4nc(Cc5ccccc5)oc4c3)CC2)cc1	·	·	·	-60.4*	·	·
COc1ccccc1NC(=O)C1CCCN(S(=O)(=O)c2cccc3nsnc23)C1 (stereo not drawn)	·	3.29µM*	-11.0	-17.4	-27.5%	-6.2
O=c1nc(/C=C/c2ccc(O)c(O)c2)oc2ccccc12	25.9%	23.4%	38.3	·	1.6%	24.8*
O=C(CSc1ncn[nH]1)NCCC(c1ccccc1)c1ccccc1	?	10.4µM*	-9.9	14.5	-4.5%	-2.8
CC1CN(C(=O)Nc2ccc3c(c2)OCO3)CC(C)O1 (stereo not drawn)	·	67.0%	50.0*	48.7	18.5%	44.7*
O=C(NCC(=O)N(CC1CCCO1)C(C(=O)NC1CCCCC1)c1cccnc1)c1cccs1 (stereo not drawn)	-12.2%	-8.5%	-12.7	-27.9	16.8%	4.2
COc1ccc(C(CNC(=O)c2ccc(S(=O)(=O)N(C)C)cc2)N2CCCC2)cc1 (stereo not drawn)	10.4µM*	?	-4.1	-24.4	14.8%	4.1
O=C(Nc1cccc2nsnc12)c1cccnc1	9.7%	14.4%	-8.9	-36.5	33.2%	-1.6
Fc1ccc(C[n+]2c(-c3ccccc3)cc(-c3ccccc3)cc2-c2ccccc2)cc1	0.928µM*	0.37µM*	·	-84.3*	10µM*	·
CC1CCCN(CC(=O)Nc2ccc(S(=O)(=O)N3CCCCC3)cc2)C1 (stereo not drawn)	?	9.28µM*	-5.0	?	3.4%	-1.7
CC(=O)N1CCN(C(=O)c2cc3c(s2)CCC(C)C3)CC1 (stereo not drawn)	36.4%	32.7%	·	8.5	7.4%	·
O=C(/C=C/c1ccccc1Cl)N1CCOCC1	8.4%	?	1.9	96.8	1.7%	18.6*
N#CC1(NC(=O)CSc2nnc(-c3ccccc3F)n2N)CCCCC1	12.6%	13.0%	·	-7.1	8.3%	·
N#CCN1CCC2(O)CCCCC2C1c1ccc2c(c1)OCO2 (stereo not drawn)	?	-4.2%	-5.0	-26.5	6.2%	-2.6
CCCOC(=O)c1c(N)n(Cc2cccs2)c2nc3ccccc3nc12	·	7.38µM*	-17.2	-18.4	?	-8.2
C=CCOc1ccc(C[C@H](N)C(=O)NC[C@H]2O[C@@H](n3cnc4c(N)ncnc43)[C@H](O)[C@@H]2O)cc1	·	·	·	·	-0.1%	·
CCn1ncc(CN2CCN(Cc3cccc(OC)c3)C(CCO)C2)c1C (stereo not drawn)	0.1%	7.38µM*	10.2	?	-0.2%	-0.9
COCC(=O)N1CCC(n2nnc3cc(C(F)(F)F)ccc32)CC1	19.8%	5.22µM*	-4.4	-7.4	10.4%	5.9
COC(=O)C1=C(c2cccc(OCc3ccccc3)c2)C[C@@H]2CC[C@H]1N2C(=O)NCc1cccc(OC)c1	10.4µM*	4.15µM*	·	-26.5	?	·
COC(=O)c1cc(C)nc2c1c(=O)nc(SCc1c(C)cc(C)cc1C)n2C1CC1	·	·	·	10.4	·	·
CCN(CC)c1nc(N2CCOCC2)c(C#N)c2c1CN(C)CC2	?	10.4µM*	-20.7	-10.0	?	-5.5
CS(=O)(=O)N1N=C(c2ccc(Cl)cc2)CC1c1cccs1 (stereo not drawn)	·	2.9%	34.7	13.6	10.1%	35.0*
COc1ccc(C(CNC(=O)c2ccc(C)c(S(=O)(=O)N3CCCCC3)c2)N2CCCC2)cc1 (stereo not drawn)	·	·	·	-0.8	-11.6%	·
CCc1ccc(S(=O)(=O)N/N=C\c2cn(CC(N)=O)c3ccccc23)cc1	21.0%	?	-12.6	10.4	9.7%	-2.4
SMILES	Pf growth 48h	Pf growth 96h	Shiga toxin inh	HCMV inh	HCV inhibitor	CHX counter
Cc1ccc(C(=O)COC(=O)[C@@H](NC(=O)c2ccco2)C(C)C)s1	·	·	·	6.5	7.1%	·
COc1nc(-c2cnccn2)sc1C	?	-2.4%	13.9	?	8.5%	12.4
COc1ccccc1CNc1ncnc2c1nnn2Cc1ccccc1	?	22.8%	-7.1	53.4	?	-4.9
CCCCCCCCNC(=O)/C(C#N)=C/c1ccccc1[N+](=O)[O-]	13.1µM*	?	21.0	-34.9	-4.7%	4.4
Cc1ccc(C2NC(=S)NC3=C2C(=O)CC(C)(C)C3)cc1 (stereo not drawn)	16.6%	8.0%	-5.0	?	0.7%	-0.5
CCN(C=NC1=NN(c2cccc(C(F)(F)F)c2)CC1)CC	-2.1%	-4.7%	66.2	-22.4	11.2µM*	37.1*
COCCNC(=O)/C(C#N)=C/c1cc(C)n(C2CCCCC2)c1C	72.8%	0.0%	69.4*	-31.3	-24.1%	28.5*
CC1CCCCN1CC(O)COc1ccc(OCC(O)CN2CCCCC2C)cc1 (stereo not drawn)	?	149.6%	·	23.4	?	-3.1
CCCCC(=O)Nc1ccc(NCc2ccc(C)s2)cc1	1.4%	20.5%	5.4	4.9	-8.9%	0.4
Cc1cccc(C)c1NC(=O)CN1CCC(Cc2ccccc2)CC1	·	·	·	-11.6	·	·
O=C(NNC(=S)Nc1ccccc1Cl)c1ccccc1Br	277.8%	41.3%	74.5*	88.6	4.5%	49.0*
O=C(COC(=O)C1=COCCO1)Nc1ccc(OC(F)F)cc1	27.8%	4.4%	53.4*	24.6	0.6%	38.0*
CCOc1cc(C(=O)Nc2cccc3cccnc23)cc(OCC)c1OCC	·	·	·	-29.7	·	·
O=P(O)(O)CN1CCNCCN(CP(=O)(O)O)CCNCC1	·	·	·	-61.3*	?	·
CC(C)[C@H](N)C(=O)N[C@H]1CCC2C3CC=C4C[C@@H](O)CC[C@]4(C)C3CC[C@@]21C (stereo partly drawn)	·	·	·	-16.9	·	·
CCS(=O)(=O)c1ccc(O)c(NC(=O)c2ccc(S(=O)(=O)N3CCCCCC3)cc2)c1	·	·	·	-7.0	5.6%	·
COC(=O)c1cc2n3ccccc3c(C)c(-c3ccccc3)c-2c1C(=O)OC	·	9.28µM*	-8.2	8.9	?	-6.4
COC(=O)CCn1nnc(-c2ccc(C)cc2)n1	9.5%	·	59.7*	-20.0	?	31.8*
COc1ccc(CNc2ncnc3cc(OC)c(OC)cc23)cc1	4.15µM*	2.08µM*	-12.1	0.8	?	-4.5
CCOc1cccc(OCCCCn2cnc3ccccc3c2=O)c1	-8.9%	-13.3%	27.6	89.4	7.0%	3.7
COc1ccc(/C(N)=N/OC(=O)c2ccc(Br)o2)cc1	149.8%	-4.0%	83.6*	32.1	-2.9%	30.7
COC(=O)C1=C(c2ccc(OC)c(OC)c2)C[C@@H]2CC[C@H]1N2C(=O)NCc1ccc(F)cc1	-53.4%	?	·	?	-7.4%	·
N#Cc1cc2sc3nc4ccccc4n3c2cc1C#N	-1.2%	·	-19.5	·	7.3%	-4.1
CCNc1c([N+](=O)[O-])c(=O)n(CC)c2ccccc12	-1.0%	10.3%	1.4	-17.2	4.0%	-2.5
Cc1nc(C(N)=O)c(N)n1CCc1ccccc1	5.4%	26.5%	16.5	77.6	29.7%	10.1
O=C(NNC(=O)c1ccccc1Br)c1ccc(Cl)cc1	47.8%	164.4%	21.0	27.8	-6.5%	5.8

Screening results (PubChem BioAssay)
